In the library only some 11% were active in any assay of this set; here they are far more common.
3T3 cytotox – Cytotoxic Profiling in NIH 3T3 Cell Line of Diverse Libraries Using Quantitative High-Throughput Screening; NIH 3T3 viability, CellTiter-Glo ATP luminescence, 48-72 h; Potency, µM (highest dose often 96.7 µM), most hits filed as inhibitors; 94,000 compounds, 4.3% hits; AID 1345082, 2018; further: nearly all actives have a fitted effect of over 55% in size
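Cells were seeded at 400 per well, treated with pin-transferred compound, and kept 48 or 72 hr at 37 °C before CellTiter-Glo addition and luminescence imaging of cellular ATP.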
HEK cytotox – Cytotoxic Profiling in HEK 293 Cell Line of Diverse Libraries Using Quantitative High-Throughput Screening | HEK 293 viability, ATP luminescence (CellTiter-Glo), 48-72 h | Potency, µM (titrated, usually from 115 µM), most hits filed as inhibitors | 94,000 compounds, 6.6% hits | AID 1345083, 2018; further: nearly all actives have a fitted effect of over 60% in size
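250 HEK 293 cells/well; compound by pintool; incubated 48 or 72 hr at 37 degree Celsius; CellTiter-Glo added, 10 min RT, luminescence imaged.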
FLuc inh-1 – Firefly luciferase inhibition profiling of diverse chemical library using quantitative high-throughput screening; Potency, µM (doses to about 115 µM), hits mostly inhibitors; purified P. pyralis luciferase, luminescence, biochemical; Luciferin 4-monooxygenase (Photinus pyralis), P08659; 76,000 compounds, 2.5% hits; AID 1347043, 2019; further: nearly all actives have a fitted effect of over 65% in size
Target sequence (P08659 whole entry, looked up): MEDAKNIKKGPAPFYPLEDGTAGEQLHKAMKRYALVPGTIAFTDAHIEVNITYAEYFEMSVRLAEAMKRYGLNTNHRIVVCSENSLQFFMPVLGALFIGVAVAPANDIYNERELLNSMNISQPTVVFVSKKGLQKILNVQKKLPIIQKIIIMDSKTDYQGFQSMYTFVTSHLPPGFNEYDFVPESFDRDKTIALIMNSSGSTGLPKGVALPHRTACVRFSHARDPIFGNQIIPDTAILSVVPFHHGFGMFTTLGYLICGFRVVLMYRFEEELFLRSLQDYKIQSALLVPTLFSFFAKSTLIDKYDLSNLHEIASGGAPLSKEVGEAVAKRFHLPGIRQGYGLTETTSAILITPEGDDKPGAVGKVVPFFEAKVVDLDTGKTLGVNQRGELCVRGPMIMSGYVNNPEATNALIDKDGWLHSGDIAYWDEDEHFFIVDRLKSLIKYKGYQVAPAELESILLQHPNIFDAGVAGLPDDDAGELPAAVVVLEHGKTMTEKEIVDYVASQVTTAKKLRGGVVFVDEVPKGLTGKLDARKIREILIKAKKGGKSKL
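FLuc 10nM, D-luciferin 10uM, ATP 10uM, Mg acetate 10mM, Tris acetate pH 7.5, Tween/BSA; cpd qHTS; enzyme added last; CCD luminescence.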
hNpr1 antagonist – Natriuretic polypeptide receptor (hNpr1) antagonism - Primary qHTS; Atrial natriuretic peptide receptor 1 (Homo sapiens), P16066; HEK293 hNpr1 GloSensor cGMP, ANP-stimulated luminescence; 76,000 compounds, 1.6% hits; Potency, µM (highest dose often 46.3 µM), most hits filed as inhibitors; AID 1347048, 2019; calls by dose curve; further: nearly all actives have a fitted effect of over 60% in size
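HEK293 cells stably expressing human Npr1 and cGMP GloSensor pGS-40F, loaded 2 h with 2% GloSensor reagent, given compound 30 min at room temperature. Luminescence read before and 20 min after 0.1 nM hNppA.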
FLuc SDR -ATP – Firefly luciferase (FLuc-C-HiBiT) SDR gain of signal screen - without ATP. 1,300 compounds, 7.8% hits. Purified FLuc-C-HiBiT, Nano-Glo HiBiT luminescence, no ATP. AID 1963318, 2024. Potency, µM (series often up to 32.7 µM), hits mostly activators. shares compounds with FLuc inh-1; further: nearly all actives have a fitted effect of over 55% in size
FLuc SDR ATP – Firefly luciferase (FLuc-C-HiBiT) SDR gain of signal screen - plus ATP | shares compounds with FLuc inh-1 | purified FLuc-C-HiBiT + ATP, HiBiT complementation luminescence | Potency, µM (top dose mostly 32.7 µM), most hits filed as activators | 1,300 compounds, 8.7% hits | AID 1963319, 2024;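 further: signal reports ligand binding via conformational change of the enzyme rather than luciferase catalysis; nearly all actives have a fitted effect of over 55% in size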
FLuc inh-2 – Firefly luciferase (FLuc-C-HiBiT) enzymatic inhibition screen - Functional assay; shares compounds with FLuc inh-1; purified FLuc-C-HiBiT enzyme, luciferin luminescence; Potency, µM (highest dose often 32.7 µM), actives largely listed as inhibitors; 1,300 compounds, 42% hits; AID 1963320, 2024; further: nearly all actives have a fitted effect of over 70% in size
Numbers stand for hits. Unless noted, the call rests on the fitted dose curve; in most records, active means well fitted curve in the direction sought with a large enough effect; inconclusive means small, poorly fitted or top-dose-only effect, or another doubt; inactive means no such curve, though single readings can be large; an effect the other way counts as inactive or inconclusive.

How did Cn1cc(-c2cnc3[nH]cc(CC(=O)NCc4ccncc4)c3c2)cn1 do in these assays?
3T3 cytotox: inconclusive; HEK cytotox: inactive; FLuc inh-1: inactive; hNpr1 antagonist: inactive

What do the screens show for `COc1ccc(C2Cn3cnc(C(=O)N4CCC(C(=O)NCCC5=CCCCC5)CC4)c3CO2)cc1` (stereo not drawn)?
3T3 cytotox: inactive; HEK cytotox: inactive; FLuc inh-1: inactive; hNpr1 antagonist: inactive

How did COCc1ccc(C(=O)NCc2cc(C)cc3c(C)c(C)[nH]c23)o1 do in these assays?
3T3 cytotox: inconclusive; HEK cytotox: inconclusive; FLuc inh-1: inactive; hNpr1 antagonist: inactive

What do the screens show for `Cn1c(CNC(=O)C2(Cc3ccccc3)CCCCC(=O)N2)nc2ccccc21` (stereo not drawn)?
3T3 cytotox: inconclusive; HEK cytotox: inconclusive; FLuc inh-1: inactive; hNpr1 antagonist: inactive

Results for COc1cccc(CN2CCNc3cc(-c4ccnc(C)c4)ncc3C2)c1 ?
3T3 cytotox: inconclusive; HEK cytotox: 71µM; FLuc inh-1: 14µM; hNpr1 antagonist: inactive; FLuc SDR -ATP: inactive; FLuc SDR ATP: inactive; FLuc inh-2: inconclusive

How did Cc1ccc(/C=C/c2nc3ccccc3n2S(=O)(=O)c2ccc(Br)cc2)cc1 do in these assays?
FLuc SDR -ATP: 1.8µM; FLuc SDR ATP: inconclusive; FLuc inh-2: 0.62µM

Results for NS(=O)(=O)c1cccc(N=Cc2c(O)[nH]c3ccccc23)c1 ?
FLuc SDR -ATP: inactive; FLuc SDR ATP: inactive; FLuc inh-2: inactive

What do the screens show for `O=C(NCc1cccs1)c1noc(-c2ccc(F)cc2)n1`?
3T3 cytotox: inconclusive; HEK cytotox: inconclusive; FLuc inh-1: inconclusive; hNpr1 antagonist: inactive

Results for Cc1ccc2nc(-c3ccc(NC(=O)COc4ccccc4)cc3)sc2c1 ?
FLuc SDR -ATP: inactive; FLuc SDR ATP: inactive; FLuc inh-2: 6.2µM

Results for CN1CCCCCC(O)c2cc(C(=O)NCCCc3ccccc3)ccc21 (stereo not drawn) ?
3T3 cytotox: inconclusive; HEK cytotox: inconclusive; FLuc inh-1: inactive; hNpr1 antagonist: inactive

Results for COc1ccc(C2Cn3cnc(C(=O)N4CCC(C(=O)NCc5cccc(C)c5)CC4)c3CO2)cc1 (stereo not drawn) ?
3T3 cytotox: inactive; HEK cytotox: inactive; FLuc inh-1: inactive; hNpr1 antagonist: inactive

How did O=[S+]1([O-])NCC2(CCCN(Cc3c(F)cccc3Cl)C2)Oc2ncccc21 (stereo not drawn) do in these assays?
3T3 cytotox: inactive; HEK cytotox: inactive

Results for COc1cccc(-c2nnnn2[C@H]2CO[C@H]3[C@@H]2OC[C@@H]3NS(=O)(=O)c2cccs2)c1 ?
3T3 cytotox: inactive; HEK cytotox: inactive; FLuc inh-1: inactive; hNpr1 antagonist: inactive

Results for O=C(COc1ccccc1)Nc1nnc(S(=O)(=O)Nc2ccccc2)s1 ?
FLuc SDR -ATP: inactive; FLuc SDR ATP: inactive; FLuc inh-2: inconclusive

Results for COc1ccc(C(=O)N2CCC(N3C(=O)C(OCC4CC4)C34CCOCC4)CC2)cn1 (stereo not drawn) ?
3T3 cytotox: inactive; HEK cytotox: inactive; FLuc inh-1: inactive; hNpr1 antagonist: inactive

What do the screens show for `C[C@H](C(=O)NCCN1CCOCC1)C1CC[C@@]2(C)Cc3sc(CSc4ccccc4)nc3[C@@H](C)[C@@H]2[C@H]1O` (stereo partly drawn)?
3T3 cytotox: inconclusive; HEK cytotox: 40µM; FLuc inh-1: 11µM; hNpr1 antagonist: 10µM; FLuc SDR -ATP: inactive; FLuc SDR ATP: inactive; FLuc inh-2: inconclusive

How did O=C(NC1CCCN(c2cc(-c3ccc(F)cc3)[nH]n2)C1)c1ccc(C(F)(F)F)cc1 (stereo not drawn) do in these assays?
3T3 cytotox: inactive; HEK cytotox: inconclusive; FLuc inh-1: inactive; hNpr1 antagonist: inactive

What do the screens show for `Cc1cc(NC(=O)c2ccc(CN3CC[C@H](O)C3)cc2)ccc1F`?
3T3 cytotox: inconclusive; HEK cytotox: inconclusive; FLuc inh-1: 0.89µM; hNpr1 antagonist: 10µM; FLuc SDR -ATP: inconclusive; FLuc SDR ATP: inconclusive; FLuc inh-2: 2µM

What do the screens show for `COCc1ccc2c(c1)c(OC(C)(C)C(=O)N1CCOCC1)nn2Cc1ccccc1`?
3T3 cytotox: inconclusive; HEK cytotox: inactive; FLuc inh-1: inactive; hNpr1 antagonist: inactive

Results for C[C@H](C(=O)N1CCOCC1)C1CC[C@@]2(C)Cc3sc(-c4ccccc4)nc3[C@@H](C)[C@@H]2[C@H]1O (stereo partly drawn) ?
3T3 cytotox: inconclusive; HEK cytotox: inconclusive; FLuc inh-1: 14µM; hNpr1 antagonist: inactive; FLuc SDR -ATP: 6.2µM; FLuc SDR ATP: inconclusive; FLuc inh-2: 3.5µM

What do the screens show for `CN(C)c1cc(N2CCCC(NC(=O)c3ccsc3)C2)ncn1` (stereo not drawn)?
3T3 cytotox: inactive; HEK cytotox: inactive; FLuc inh-1: inactive; hNpr1 antagonist: inactive

Results for CCOCCN1C(=O)NC(c2ccc(OC)cc2)C2=C1COC2=O (stereo not drawn) ?
3T3 cytotox: inactive; HEK cytotox: inactive; FLuc inh-1: inactive; hNpr1 antagonist: inactive

What do the screens show for `Cc1noc(-c2cccn3c(CNC(=O)c4ccc(F)c(Cl)c4)nnc23)n1`?
3T3 cytotox: inactive; HEK cytotox: inactive; FLuc inh-1: inactive; hNpr1 antagonist: inactive

How did O=C(NCCc1ccccc1)N1CC(c2nc(CCOCC3CC3)no2)C1 do in these assays?
3T3 cytotox: inactive; HEK cytotox: inactive; FLuc inh-1: inactive; hNpr1 antagonist: inactive

Results for CCOc1ccc(C(=O)NC2CCCN(c3cc(-c4ccc(OC)cc4)[nH]n3)C2)cc1 (stereo not drawn) ?
3T3 cytotox: inactive; HEK cytotox: inconclusive; FLuc inh-1: inconclusive; hNpr1 antagonist: inactive

What do the screens show for `Nc1nc2c([nH]c(=O)n2C2CC(O)C(CO)O2)c(=O)[nH]1` (stereo not drawn)?
FLuc SDR -ATP: inactive; FLuc SDR ATP: inactive; FLuc inh-2: inactive

Results for O=C(NCC(F)(F)F)C1CN(c2ccc(F)cc2)C(=O)N1 (stereo not drawn) ?
3T3 cytotox: inactive; HEK cytotox: inactive; FLuc inh-1: inconclusive; hNpr1 antagonist: inactive

How did Cc1cc(C)cc(Nc2nc(-c3ccccc3F)no2)c1 do in these assays?
3T3 cytotox: 45µM; HEK cytotox: 40µM; FLuc inh-1: 1.6µM; hNpr1 antagonist: inconclusive; FLuc SDR -ATP: inactive; FLuc SDR ATP: inactive; FLuc inh-2: 6.2µM

What do the screens show for `c1ccc2cc(-c3nc(C4CCOC4)no3)ncc2c1` (stereo not drawn)?
3T3 cytotox: inactive; HEK cytotox: inactive; FLuc inh-1: 2.5µM; hNpr1 antagonist: inconclusive; FLuc SDR -ATP: inactive; FLuc SDR ATP: inconclusive; FLuc inh-2: inconclusive

Results for O=C(c1noc(-c2ccc(F)cc2)n1)N1CCN(c2ccccc2Cl)CC1 ?
3T3 cytotox: inconclusive; HEK cytotox: inconclusive; FLuc inh-1: inactive; hNpr1 antagonist: inactive
